Here are results for eight compounds from PubChem BioAssay (Tox21).

Inconclusive results are not listed. A number with no mark means an inactive call. Active and inactive are the calls of the source. Unless noted, calls come from the whole dose curve; as a rule, active = well fitted curve in the direction sought with a large enough effect in the repeat runs; inconclusive = weak or mixed curves; inactive = no such curve, though single readings can be large; an effect the other way counts as inactive or inconclusive.

Test [1] is described as follows: qHTS assay to identify small molecule agonists of the vitamin D receptor (VDR) signaling pathway - cell viability counter screen (AID 743224). Note: nearly all actives have a fitted effect of over 50% in size. Note: potency is the fitted concentration of half-maximal effect. An outline of the steps:
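Cells: VDR-bla, 2,000/well, settled 4 h. Treatment: compounds in DMSO, 16 h, 37C/5% CO2. Readout: CellTiter-Glo luminescence after 30 min RT.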
(In qHTS, concentration-response curves come from the screen itself.)

Test [2] can be described thus: qHTS assay to identify small molecule antagonists of the vitamin D receptor (VDR) signaling pathway - cell viability counter screen (AID 743225). Note: % is set by controls: 0 for no effect and ±100 for the full control effect; nearly all actives have a fitted effect of over 50% in size. An outline of the steps: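 Parallel cytotoxicity test: VDR-UAS-bla HEK 293T, 3 nM (final) 1-alpha,25-dihydroxyvitamin D3 with test compound, 16 h, 37C. Endpoint is CellTiter-Glo luminescence in the same wells.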
A short description of test [3]: qHTS assay to identify small molecule agonists of the NFkB signaling pathway (AID 1159509; active = well fitted curve in the direction sought with a large enough effect in the signal ratio in the repeat runs, not every such curve was filed as active; the % refers to the signal ratio; note: series mostly up to about 61 µM; % is set by controls: 0 for no effect and ±100 for the full control effect). An outline of the steps:
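Beta-lactamase reporter assay run in quantitative high-throughput format on an NF-kB-responsive ME-180 line, with 5 hr compound treatment and a FRET-based blue/green fluorescence readout.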

A short description of test [4]: qHTS assay to identify small molecule agonists of the NFkB signaling pathway - cell viability counter screen (AID 1159515; calls by dose curve; note: series mostly up to about 61 µM; % is set by controls: 0 for no effect and ±100 for the full control effect; nearly all actives have a fitted effect of over 55% in size). An outline of the steps:
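Cells are seeded (2,000 NFkB-bla ME-180 per well), rested overnight, and dosed with DMSO-dissolved compounds for 5 hr at 37 C. Viability is then read by CellTiter-Glo luminescence after 30 min at room temperature.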

Test [5] is described as follows: qHTS assay to identify small molecule agonists of the endoplasmic reticulum stress response signaling pathway (AID 1159516; active = well fitted activation curve with a large enough effect in the signal ratio in the repeat runs, not every such curve was filed as active; the % refers to the signal ratio; note: % is set by controls: 0 for no effect and ±100 for the full control effect). An outline of the steps: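 Cells are seeded at 1,500 per well and incubated overnight. Compounds in DMSO are added for 5 hr at 37 C, then beta-lactamase FRET substrate for 2 hr at room temperature, and fluorescence at 460 and 530 nm is measured.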

Test [6] is described as follows: qHTS assay to identify small molecule agonists of the endoplasmic reticulum stress response signaling pathway - cell viability counter screen (AID 1159517; calls by dose curve;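 note: HeLa cells carrying an ER stress response element beta-lactamase reporter; series mostly up to about 61 µM; % is set by controls: 0 for no effect and ±100 for the full control effect; nearly all actives have a fitted effect of over 50% in size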). An outline of the steps:
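After overnight attachment, ESRE-bla HeLa cells were treated with Tox21 library compounds for 5 hr. CellTiter-Glo luminescence, read 30 min post-addition at room temperature, reported viability.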

A short description of test [7]: qHTS assay to identify small molecule antagonists of the retinoid-related orphan receptor gamma (ROR-gamma) signaling pathway - cell viability counter screen (AID 1159520). Note: % is set by controls: 0 for no effect and ±100 for the full control effect; nearly all actives have a fitted effect of over 50% in size. An outline of the steps: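 Cytotoxicity was read from cellular ATP (CellTiter-Glo luminescence) after 16 hr at 37 C with 1 uM doxycycline induction. The inducer was added 2 hr after compound transfer to Tet-on ROR gamma CHO cells.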

For test [8], the target named is Nuclear receptor ROR-gamma (Homo sapiens) (UniProt P51449). Nature of the test: qHTS assay to identify small molecule antagonists of the retinoid-related orphan receptor gamma (ROR-gamma) signaling pathway (AID 1159521). An outline of the steps:
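Decreased RORE-driven luciferase luminescence indicates antagonism. Tet-on RORγ CHO cells received compound, then 1 uM final doxycycline 2 h later; signal read after 16 h incubation.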

Test [9] is described as follows: qHTS assay to identify small molecule agonists of the AP-1 signaling pathway - cell viability counter screen (AID 1159525; calls by dose curve; note: nearly all actives have a fitted effect of over 55% in size). An outline of the steps: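 Intracellular ATP by Cell Titer Glo luminescence (30 min, RT) in the same ME-180 AP-1-bla wells after the 5 h compound exposure at 37 °C. Normalised to tetra n-octyl ammonium bromide and DMSO controls.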
The nature of test [10]: qHTS assay to identify small molecule agonists of the AP-1 signaling pathway (AID 1159526; calls by dose curve; note: % is set by controls: 0 for no effect and ±100 for the full control effect).
For test [11], the target named is Retinoic acid receptor RXR-alpha (Homo sapiens) (UniProt P19793). The test is described as follows: qHTS assay to identify small molecule agonists of the RXR signaling pathway (AID 1159527; calls by dose curve; note: nearly all actives have a fitted effect of over 35% in size; note: potency is the fitted concentration of half-maximal effect). An outline of the steps:
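16 hr incubation of compound-treated RXR-alpha-UAS-bla HEK 293T cells (2% charcoal-stripped FBS, 37 C) preceded a 2 hr room-temperature LiveBLAzer FRET substrate step and blue/green fluorescence measurement.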

Test [12] in a line: qHTS assay to identify small molecule agonists of the RXR signaling pathway - cell viability counter screen (AID 1159529). An outline of the steps:
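In this parallel viability measure, GeneBLAzer RXR-alpha HEK 293T cells (2% charcoal-stripped FBS) were given a 5 hr preincubation, treated with compounds 16 hr at 37 C, and read by CellTiter-Glo luminescence.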

Test [13] can be described thus: qHTS assay to identify small molecule antagonists of the retinoid acid receptor (RAR) signaling pathway - cell viability counter screen (AID 1159551). Note: % is set by controls: 0 for no effect and ±100 for the full control effect; nearly all actives have a fitted effect of over 35% in size. An outline of the steps:
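Cells (C3RL4) are plated, incubated overnight, dosed with compound in DMSO, then given retinol at 1 uM final. After 6 h at 37 C, CellTiter-Glo is added and luminescence read following 30 min at room temperature.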

A short description of test [14]: qHTS assay to identify small molecule antagonists of the retinoic acid receptor (RAR) signaling pathway (AID 1159552). An outline of the steps: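 C3RL4 RARE-luc cells, overnight plating; retinol 1 uM final added right after compound; 6 hr 37 C; luciferase read at 30 min RT.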
Test [15] is described as follows: qHTS assay to identify small molecule agonists of the retinoic acid receptor (RAR) signaling pathway (AID 1159553). Note: % is set by controls: 0 for no effect and ±100 for the full control effect. An outline of the steps: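 Seed C3RL4 reporter cells at 1,000 per well and incubate overnight at 37 C. Add compounds in DMSO, incubate 6 hr. Add luciferase reagent, wait 30 min at room temperature, read luminescence.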
The nature of test [16]: qHTS assay to identify small molecule antagonists of the estrogen related receptor (ERR) signaling pathway - cell viability counter screen (AID 1224818). An outline of the steps: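 ERR cells, 2,000/well; 6 h settle at 37 C/5% CO2; compound pin transfer (DMSO); 17.5 h at 37 C; CellTiter-Fluor, 30 min, fluorescence read.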
Test [17] can be described thus: qHTS assay to identify small molecule antagonists of the estrogen related receptor (ERR) signaling pathway (AID 1224819). An outline of the steps: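 qHTS in ERR cells, 2,000/well, 1536 format. Cpd (DMSO) added after 6 h settle, 18 h 37 C. One-Glo luminescence, 30 min RT.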
Test [18] is described as follows: qHTS assay to identify small molecule agonists of the estrogen related receptor (ERR) signaling pathway (AID 1224820). Note: % is set by controls: 0 for no effect and ±100 for the full control effect. An outline of the steps: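 Following a 6 h settling period, 2,000 ERR cells per well receive DMSO-dissolved compounds by pin tool and incubate 18 h at 37 C; agonist activity is scored from One-Glo luminescence read 30 min post-addition.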
In test [19] the test system is estrogen-related receptor alpha (ERRalpha) with PGC-1alpha coactivator, human. The test is described as follows: qHTS assay to identify small molecule antagonists of the estrogen related receptor signaling pathway with the pleiotropic PPARgamma coactivator (PGC) (AID 1224821; calls by dose curve). An outline of the steps:
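Screening used NTP's PGC/ERR cells, dosed via pin tool with compound in DMSO alongside positive and negative controls. After 18 h at 37 C, One-Glo reagent sat 30 min at room temperature before luminescence detection.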

Test [20] is described as follows: qHTS assay to identify small molecule antagonists of the estrogen related receptor signaling pathway with the pleiotropic PPARgamma coactivator (PGC) cell viability counter screen (AID 1224822). An outline of the steps: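 Multiplexed viability counter screen run in PGC/ERR cells treated with compounds for 17.5 h at 37 C; live-cell protease signal measured by CellTiter-Fluor fluorescence.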

Chain of Retinoic acid receptor RXR-alpha (Homo sapiens) (P19793 whole entry, looked up): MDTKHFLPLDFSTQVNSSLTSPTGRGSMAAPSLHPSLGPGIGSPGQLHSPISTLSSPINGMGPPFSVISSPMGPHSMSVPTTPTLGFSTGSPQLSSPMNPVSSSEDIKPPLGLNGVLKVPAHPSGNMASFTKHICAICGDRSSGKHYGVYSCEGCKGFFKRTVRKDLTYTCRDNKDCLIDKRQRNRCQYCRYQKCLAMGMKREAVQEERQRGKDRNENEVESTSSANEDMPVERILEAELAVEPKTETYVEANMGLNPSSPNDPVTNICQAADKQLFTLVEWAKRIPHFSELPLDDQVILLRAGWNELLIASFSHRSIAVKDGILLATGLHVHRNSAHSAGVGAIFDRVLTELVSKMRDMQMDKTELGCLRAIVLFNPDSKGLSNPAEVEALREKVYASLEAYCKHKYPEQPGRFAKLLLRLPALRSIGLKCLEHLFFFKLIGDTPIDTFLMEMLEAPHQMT

On to `CC(COC(C)(C)C)OCCCO` (stereo not given), for which the Potency result in test [1], in test [6] and in test [15] was “inactive” throughout. The compound was called inactive in [2], in test [3], in test [4], in test [5], in test [7] and in [8]. Also, the compound was called inactive in test [9], in test [10], in [12], in test [13] and in test [14]. Also, the Potency in test [11] was 11 µM (active).
As to `CC(CN)CC(C)(C)CCN` (stereo not given), the Potency result in test [1], in test [6], in test [11] and in [15] was “inactive” throughout. The call in [2], in test [3], in [4], in [5], in test [7] and in test [8] was inactive. The compound was called inactive in test [9], in test [10], in [12], in [13] and in test [14].
On to `CC(CC=O)CCCC(C)(C)O` (stereo not given), for which the compound was called inactive in test [2], in test [3], in test [4], in test [5], in test [7] and in test [8]. In addition, the compound was classed as inactive in [9], in test [10], in test [12], in test [13] and in test [14]. Moreover, the Potency entry in test [6] and in test [11] was “inactive” each time.
In the case of `NC(CO)C(=O)NNCc1ccc(O)c(O)c1O` (stereo not given), the Potency entry in test [1], in test [6] and in test [11] was “inactive” each time. For the same compound, the call in test [2], in test [3], in test [4], in [5], in test [7] and in test [8] was inactive. The compound was called inactive in test [9], in [10], in [12], in test [13], in test [16] and in test [17]. Further, the result in test [18], in test [19] and in [20] was inactive.
As to `Cc1ccccc1OCC(O)CO` (stereo not given), the Potency entry in [1], in [6] and in test [11] was “inactive” each time. Besides, the outcome in test [3], in [4], in [5], in [7], in test [8] and in test [9] was inactive. In addition, the call in test [10], in test [12] and in test [13] was inactive.
Take `CCCOC(=O)C(C)O` (stereo not given): the Potency in test [1] is 56.1 µM (active). Also, the outcome in test [3], in test [4], in [5], in [7], in test [8] and in test [9] was inactive. The call in [10], in test [12], in [13] and in test [14] was inactive. For the same compound, the Potency result in test [6] and in test [11] was “inactive” each time.
With `O=S(O)(O)=S`, the activity change, negative = cytotoxicity in test [1] was -0.106% [at 5.95 µM]; in [6], -2.33% [at 6.95 µM]; in test [12], 0.418% [at 6.97 µM]; in test [13], 0.445% [at 8.39 µM]. In addition, the viability change, negative = cytotoxic is 4.99% [at 6.95 µM] in [2] and 1.76% [at 6.97 µM] in test [9]. Further, the activation is -0.163% [at 6.95 µM] in [3]; 0.601% [at 6.95 µM] in test [5]; 11.4% [at 6.97 µM] in test [10]; 4.57% [at 6.98 µM] in test [11]; -0.738% [at 8.36 µM] in [15]. In addition, the activity, negative = cytotoxic in test [4] was 0.146% [at 6.95 µM]. Moreover, the activity, negative = cytotoxicity in [7] was 8.82% [at 8.39 µM]. Moreover, the activity change, negative = inhibition in test [8] is 6.6% [at 8.39 µM].
On to `N[C@@H](COP(=O)(O)O)C(=O)O`, for which the Potency result in test [1] and in test [6] was “inactive” throughout. For the same compound, the compound was called inactive in [2], in test [3], in [4], in [5], in [16] and in [20]. Moreover, the activity, negative = cytotoxicity in [7] is -0.691% [at 19 µM]. Besides, the activity change, negative = inhibition in test [8] is -15% [at 19 µM]. Moreover, the viability change, negative = cytotoxic in test [9] was 11.4% [at 15.8 µM]. Further, the activation in test [10] was -0.856% [at 15.8 µM]; in test [11] it was 7.83% [at 15.8 µM]. The activity change, negative = cytotoxicity in test [12] is 11.4% [at 15.8 µM]; in test [13], -0.284% [at 19 µM].
